Source: PubChem BioAssay (NCI)
The panel holds about 79,000 compounds, 15% with a hit somewhere; the sample as a whole holds those more often. Activity calls are given as the source filed them. No stated cut-off is given here; in the data, active means growth inhibition above about 70%; inactive means the rest.

Experiments:
[1] = NCI Yeast Anticancer Drug Screen. Data for the rad50 strain (AID 155);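 further: 0% = growth of vehicle-only cultures of the same strain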; conditions: S. cerevisiae rad50 strain growth inhibition, active compounds read high
Method in brief: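 Yeast carrying a defined DNA repair defect were exposed to test compounds, and growth was compared with vehicle-treated controls to give percent inhibition.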

[2] = NCI Yeast Anticancer Drug Screen. Data for the mec2-1 strain (AID 157); conditions: S. cerevisiae mec2-1 strain, active compounds read high
Method in brief: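 Readout is yeast growth inhibition, normalised to vehicle-treated controls, in the mec2-1 strain exposed to compound.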

[3] = NCI Yeast Anticancer Drug Screen. Data for the sgs1 mgt1 strain (AID 161);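 further: 0% = growth of cultures given vehicle only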; conditions: S. cerevisiae sgs1 mgt1 strain, active compounds read high
Method in brief: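 Growth of a repair-deficient yeast mutant was monitored after compound treatment and expressed as inhibition relative to vehicle-treated cultures.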

[4] = NCI Yeast Anticancer Drug Screen. Data for the cln2 rad14 strain (AID 165);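 further: 0% = growth equal to vehicle treated cultures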; conditions: S. cerevisiae cln2 rad14 strain, active compounds read high
Method in brief: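 Relative to vehicle controls, growth inhibition of compound-treated cln2 rad14 yeast was recorded.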

[5] = NCI Yeast Anticancer Drug Screen. Data for the bub3 strain (AID 167); conditions: S. cerevisiae bub3 mutant strain, active compounds read high
Method in brief: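 Compounds were applied to a genetically altered yeast strain carrying a cell-cycle control defect. Growth inhibition was scored against vehicle-treated controls.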

[6] = NCI Yeast Anticancer Drug Screen. Data for the mlh1 rad18 strain (AID 175); conditions: S. cerevisiae mlh1 rad18 strain growth inhibition, active compounds read high
Method in brief: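 Test agents were incubated with a yeast strain of defined genotype (DNA damage repair defect). Inhibition of growth was derived by comparison with vehicle-exposed cultures.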

[7] = at 5.0 µM (retest, dose inferred, filed as 0.5)
[8] = at 50.0 µM (retest, dose inferred, filed as 5.0)

Measured: growth inhibition

COc1cc(OC)c(/C=C\c2ccnc3ccccc23)c(OC)c1
inactive: [1]; [7] 35% | [2]; [7] 32% | [3]; [7] 26% | [4]; [7] 19% | [4]; [8] 55% | [4]; at 50.0 µM 37.5% | [5]; [7] 22% | [5]; at 50.0 µM 35% | [6]; [7] 41% | [6]; at 50.0 µM -2.05%
active: [1]; [8] 91% | [1]; at 50.0 µM 81.6% | [2]; [8] 93% | [2]; at 50.0 µM 86.3% | [3]; [8] 96% | [3]; at 50.0 µM 84.7% | [5]; [8] 98% | [6]; [8] 91%

CN(C)CC(C)(CN(C)C)C(=O)/C=C/c1ccc(Cl)c(Cl)c1
active: [1]; [8] 98% | [1]; at 50.0 µM 99.7% | [2]; [8] 99% | [2]; at 50.0 µM 99.8% | [3]; [8] 98% | [3]; at 50.0 µM 99.8% | [4]; [8] 99% | [4]; at 50.0 µM 99% | [5]; [8] 100% | [5]; at 50.0 µM 99.5% | [6]; [8] 99% | [6]; at 50.0 µM 99.6%
inactive: [1]; [7] 27% | [2]; [7] 18% | [3]; [7] 38% | [4]; [7] 13% | [5]; [7] 12% | [6]; [7] 41%

CCN(CC)CCNC(=O)c1ccc2c(c1O)C(=O)c1ccccc1C2=O
active: [6]; at 50.0 µM 70%
inactive: [1]; [7] 6% | [1]; [8] 54% | [1]; at 50.0 µM 57.3% | [2]; [7] 27% | [2]; [8] 24% | [2]; at 50.0 µM 36% | [3]; [7] 1% | [3]; [8] 40% | [3]; at 50.0 µM 60.5% | [4]; [7] -10% | [4]; [8] 23% | [4]; at 50.0 µM 3.55% | [5]; [7] -3% | [5]; [8] 43% | [5]; at 50.0 µM 33% | [6]; [7] 9% | [6]; [8] 44%

Clc1ccc(C(CCc2ccc(Br)cc2)Cn2ccnc2)c(Cl)c1 (stereo not given)
active: [1]; [7] 94% | [1]; [8] 99% | [1]; at 50.0 µM 99.4% | [2]; [7] 82% | [2]; [8] 99% | [2]; at 50.0 µM 99.5% | [3]; [7] 87% | [3]; [8] 99% | [4]; [7] 72% | [4]; [8] 99% | [4]; at 50.0 µM 99.5% | [5]; [7] 91% | [5]; [8] 99% | [5]; at 50.0 µM 99.2% | [6]; [7] 71% | [6]; [8] 98% | [6]; at 50.0 µM 99.5%
inactive: [3]; at 50.0 µM 59.7%

O=C/C(Br)=C\c1ccccc1
active: [1]; [8] 99% | [2]; [8] 99% | [2]; at 50.0 µM 99.2% | [3]; [8] 99% | [4]; [8] 99% | [4]; at 50.0 µM 98.4% | [5]; [8] 99% | [6]; [8] 99%
inactive: [1]; [7] 36% | [1]; at 50.0 µM 55.2% | [2]; [7] 20% | [3]; [7] 25% | [3]; at 50.0 µM 49.5% | [4]; [7] 12% | [5]; [7] 26% | [5]; at 50.0 µM 48.4% | [6]; [7] 16% | [6]; at 50.0 µM 7.45%

O=C(O)Cc1cccc(O)c1
inactive: [1]; [7] 0% | [1]; [8] -3% | [1]; at 50.0 µM 10.5% | [2]; [7] 3% | [2]; [8] -1% | [2]; at 50.0 µM 41.9% | [3]; [7] -3% | [3]; [8] -4% | [3]; at 50.0 µM -1.9% | [4]; [7] -8% | [4]; [8] 1% | [4]; at 50.0 µM 35.1% | [5]; [7] -1% | [5]; [8] 1% | [5]; at 50.0 µM 5.8% | [6]; [7] 0% | [6]; [8] -3% | [6]; at 50.0 µM -0.1%

O=C(O)C1CC[N-]CC1.O=C(O)C1CC[N-]CC1.[Cl][Pt+2]([Cl])([Cl])[Cl]
inactive: [1]; [7] 30% | [2]; [7] 2% | [3]; [7] 38% | [4]; [7] 0% | [5]; [7] 17% | [6]; [7] 25%
active: [1]; [8] 90% | [1]; at 50.0 µM 97.6% | [2]; [8] 94% | [2]; at 50.0 µM 85.2% | [3]; [8] 94% | [3]; at 50.0 µM 94.1% | [4]; [8] 97% | [4]; at 50.0 µM 81.7% | [5]; [8] 93% | [5]; at 50.0 µM 90.2% | [6]; [8] 94% | [6]; at 50.0 µM 88.8%

c1ccc2cc3c(cc2c1)Nc1c2ccccc2nc2cccc-3c12
active: [1]; [8] 70% | [2]; at 50.0 µM 70.5% | [3]; [8] 72% | [3]; at 50.0 µM 79.4% | [5]; [8] 78% | [5]; at 50.0 µM 81.3% | [6]; [8] 71% | [6]; at 50.0 µM 89.8%
inactive: [1]; [7] 31% | [1]; at 50.0 µM 54% | [2]; [7] 17% | [2]; [8] 57% | [3]; [7] 24% | [4]; [7] 25% | [4]; [8] 54% | [4]; at 50.0 µM 56.5% | [5]; [7] 15% | [6]; [7] 29%

Cc1cc(=O)n(-c2cc3cccccc-3n2)[nH]1
inactive: [1]; [7] -9% | [2]; [7] 2% | [3]; [7] 2% | [4]; [7] -11% | [5]; [7] -1% | [6]; [7] -1%
active: [1]; [8] 96% | [1]; at 50.0 µM 96.8% | [2]; [8] 97% | [2]; at 50.0 µM 71.6% | [3]; [8] 98% | [3]; at 50.0 µM 97.8% | [4]; [8] 98% | [4]; at 50.0 µM 70.3% | [5]; [8] 95% | [5]; at 50.0 µM 86.2% | [6]; [8] 98% | [6]; at 50.0 µM 96.2%

CN1CCN(CCn2c3c4ccccc4ccc3c3oc(=O)c4ccccc4c32)CC1
active: [1]; [8] 95% | [2]; [8] 97% | [2]; at 50.0 µM 89.7% | [3]; [8] 96% | [3]; at 50.0 µM 91.2% | [4]; [8] 92% | [4]; at 50.0 µM 90.4% | [5]; [8] 97% | [5]; at 50.0 µM 91.8% | [6]; [8] 97% | [6]; at 50.0 µM 90.8%
inactive: [1]; [7] 40% | [1]; at 50.0 µM 38.5% | [2]; [7] -13% | [3]; [7] 28% | [4]; [7] 22% | [5]; [7] 19% | [6]; [7] 13%
